Measured values from PubChem BioAssay AID1159580 (chemical genetic matrix, 2015).
Several values for one entry are separate records, joined by “and”; a condition that tells them apart may be missing. Equal values may be shown once. In all, about 5,500 compounds went through this assay and about 2,000 (36%) were called active. Another 18% or so got no clear call; they are omitted. No stated cut-off is given here; in the data, active means normalized growth mostly below about 0.91 (no sharp cut-off); inconclusive means no clear call, values can overlap the other calls; inactive means mostly above about 0.92. The list shows a part of the results.

Assay: chemical genetic growth profiling, strain panel (AID 1159580);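 further: tested at 20 µM; growth read once vehicle control cultures reached saturation at 30 °C; 1 = growth at the plate median or of vehicle wells; lower values mean less growth of the strain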
Settings: growth OD
[1] = S. cerevisiae deletion strains, locus YAL013W, strain DEP1, active compounds read low
[2] = S. cerevisiae deletion strains, locus YBR021W, strain FUR4, active compounds read low
[3] = S. cerevisiae deletion strains, locus YBR229C, strain ROT2, active compounds read low
[4] = S. cerevisiae deletion strains, locus YCL029C, strain bik1, active compounds read low
[5] = S. cerevisiae deletion strains, locus YDL035C, strain GPR1, active compounds read low
[6] = S. cerevisiae deletion strains, locus YDL074C, strain BRE1, active compounds read low
[7] = S. cerevisiae deletion strains, locus YDL101C, strain DUN1, active compounds read low
[8] = S. cerevisiae deletion strains, locus YDL134C, strain PPH21, active compounds read low
[9] = S. cerevisiae deletion strains, locus YDL185W, strain tfp1, active compounds read low
[10] = S. cerevisiae deletion strains, locus YDL192W, strain arf1, active compounds read low
[11] = S. cerevisiae deletion strains, locus YDR101C, strain arx1, active compounds read low
[12] = S. cerevisiae deletion strains, locus YDR150W, strain NUM1, active compounds read low
[13] = S. cerevisiae deletion strains, locus YDR162C, strain NBP2, active compounds read low
[14] = S. cerevisiae deletion strains, locus YDR318W, strain mcm21, active compounds read low
[15] = S. cerevisiae deletion strains, locus YDR388W, active compounds read low
[16] = S. cerevisiae deletion strains, locus YDR502C, strain sam2, active compounds read low
[17] = S. cerevisiae deletion strains, locus YEL061C, strain CIN8, active compounds read low
[18] = S. cerevisiae deletion strains, locus YER110C, active compounds read low
[19] = S. cerevisiae deletion strains, locus YER155C, strain BEM2, active compounds read low
[20] = S. cerevisiae deletion strains, locus YER167W, strain BCK2, active compounds read low
[21] = S. cerevisiae deletion strains, locus YGL078C, strain dbp3, active compounds read low
[22] = S. cerevisiae deletion strains, locus YGL086W, strain mad1, active compounds read low
[23] = S. cerevisiae deletion strains, locus YGL248W, strain PDE1, active compounds read low
[24] = S. cerevisiae deletion strains, locus YGR078C, strain PAC10, active compounds read low
[25] = S. cerevisiae deletion strains, locus YGR135W, strain pre9, active compounds read low
[26] = S. cerevisiae deletion strains, locus YGR229C, strain SMI1, active compounds read low
[27] = S. cerevisiae deletion strains, locus YGR252W, strain gcn5, active compounds read low
[28] = S. cerevisiae deletion strains, locus YHR030C, strain SLT2, active compounds read low
[29] = S. cerevisiae deletion strains, locus YHR079C, strain IRE1 (second series), active compounds read low
[30] = S. cerevisiae deletion strains, locus YHR094C, strain hxt1, active compounds read low
[31] = S. cerevisiae deletion strains, locus YHR129C, strain ARP1, active compounds read low
[32] = S. cerevisiae deletion strains, locus YHR200W, strain rpn10, active compounds read low
[33] = S. cerevisiae deletion strains, locus YIL066C, strain RNR3, active compounds read low
[34] = S. cerevisiae deletion strains, locus YIL073C, strain SPO22, active compounds read low
[35] = S. cerevisiae deletion strains, locus YIL125W, strain kgd1, active compounds read low
[36] = S. cerevisiae deletion strains, locus YIR030C, strain dcg1, active compounds read low
[37] = S. cerevisiae deletion strains, locus YJL095W, strain BCK1, active compounds read low
[38] = S. cerevisiae deletion strains, locus YJL134W, strain LCB3, active compounds read low
[39] = S. cerevisiae deletion strains, locus YJL168C, strain set2, active compounds read low
[40] = S. cerevisiae deletion strains, locus YJL187C, strain SWE1 (second series), active compounds read low
[41] = S. cerevisiae deletion strains, locus YJR043C, strain POL32, active compounds read low
[42] = S. cerevisiae deletion strains, locus YJR075W, strain HOC1, active compounds read low
[43] = S. cerevisiae deletion strains, locus YKL009W, strain mrt4, active compounds read low
[44] = S. cerevisiae deletion strains, locus YKL068W, active compounds read low
[45] = S. cerevisiae deletion strains, locus YKL085W, strain MDH1 (second series), active compounds read low
[46] = S. cerevisiae deletion strains, locus YKL085W, strain MDH1, active compounds read low
[47] = S. cerevisiae deletion strains, locus YKL190W, strain CNB1, active compounds read low
[48] = S. cerevisiae deletion strains, locus YKR001C, strain vps1, active compounds read low
[49] = S. cerevisiae deletion strains, locus YLR039C, strain RIC1, active compounds read low
[50] = S. cerevisiae deletion strains, locus YLR058C, strain SHM2, active compounds read low
[51] = S. cerevisiae deletion strains, locus YLR102C, strain apc9, active compounds read low
[52] = S. cerevisiae deletion strains, locus YLR262C, strain YPT6, active compounds read low
[53] = S. cerevisiae deletion strains, locus YLR268W, strain sec22, active compounds read low
[54] = S. cerevisiae deletion strains, locus YLR330W, strain CHS5, active compounds read low
[55] = S. cerevisiae deletion strains, locus YLR342W, strain FKS1 (second series), active compounds read low
[56] = S. cerevisiae deletion strains, locus YLR371W, strain rom2, active compounds read low
[57] = S. cerevisiae deletion strains, locus YLR418C, strain cdc73, active compounds read low
[58] = S. cerevisiae deletion strains, locus YML016C, strain PPZ1, active compounds read low
[59] = S. cerevisiae deletion strains, locus YML032C, strain rad52, active compounds read low
[60] = S. cerevisiae deletion strains, locus YML124C, strain tub3, active compounds read low
[61] = S. cerevisiae deletion strains, locus YMR078C, strain ctf18, active compounds read low
[62] = S. cerevisiae deletion strains, locus YMR223W, strain ubp8, active compounds read low
[63] = S. cerevisiae deletion strains, locus YMR263W, strain SAP30, active compounds read low
[64] = S. cerevisiae deletion strains, locus YMR307W, strain GAS1, active compounds read low
[65] = S. cerevisiae deletion strains, locus YNL067W, strain RPL9B, active compounds read low
[66] = S. cerevisiae deletion strains, locus YNL128W, strain TEP1, active compounds read low
[67] = S. cerevisiae deletion strains, locus YNL153C, strain GIM3, active compounds read low
[68] = S. cerevisiae deletion strains, locus YNL233W, strain BNI4, active compounds read low
[69] = S. cerevisiae deletion strains, locus YNL250W, strain rad50, active compounds read low
[70] = S. cerevisiae deletion strains, locus YNL271C, strain bni1, active compounds read low
[71] = S. cerevisiae deletion strains, locus YNL298W, strain CLA4, active compounds read low
[72] = S. cerevisiae deletion strains, locus YNL307C, strain MCK1, active compounds read low
[73] = S. cerevisiae deletion strains, locus YNL322C, strain KRE1, active compounds read low
[74] = S. cerevisiae deletion strains, locus YNR052C, strain pop2, active compounds read low
[75] = S. cerevisiae deletion strains, locus YOL006C, strain TOP1, active compounds read low
[76] = S. cerevisiae deletion strains, locus YOL012C, strain htz1
[77] = S. cerevisiae deletion strains, locus YOL147C, strain pex11, active compounds read low
[78] = S. cerevisiae deletion strains, locus YOR061W, strain CKA2, active compounds read low
[79] = S. cerevisiae deletion strains, locus YOR069W, strain VPS5, active compounds read low
[80] = S. cerevisiae deletion strains, locus YOR136W, strain idh2, active compounds read low
[81] = S. cerevisiae deletion strains, locus YOR144C, strain elg1, active compounds read low
[82] = S. cerevisiae deletion strains, locus YOR184W, strain ser1, active compounds read low
[83] = S. cerevisiae deletion strains, locus YOR316C, strain cot1, active compounds read low
[84] = S. cerevisiae deletion strains, locus YPL055C, strain LGE1, active compounds read low
[85] = S. cerevisiae deletion strains, locus YPL241C, strain CIN2, active compounds read low
[86] = S. cerevisiae deletion strains, locus YPR119W, strain clb2, active compounds read low
[87] = S. cerevisiae deletion strains, locus YPR141C, strain kar3, active compounds read low
[88] = S. cerevisiae deletion strains, locus YPR163C, strain tif3, active compounds read low
[89] = S. cerevisiae deletion strains, locus YPR167C, strain met16, active compounds read low
[90] = S. cerevisiae deletion strains, strain wtn01, active compounds read low
[91] = S. cerevisiae strains, strain wild type, active compounds read low

Measured: normalized growth

Cc1ccc2cc3c(ccc4ccccc43)c3c2c1CC3
inactive: [1] 0.998 | [2] 0.988 | [3] 0.982 | [4] 0.954 | [5] 0.916 | [6] 0.963 | [7] 0.973 | [8] 0.997 | [9] 0.99 | [11] 0.96 | [12] 1 | [15] 0.96 | [17] 0.994 | [18] 0.952 | [19] 0.997 | [20] 0.917 | [21] 1 | [23] 0.981 | [24] 0.957 | [25] 0.924 | [26] 0.841 | [27] 0.922 | [29] 0.954 | [30] 0.981 | [31] 0.983 | [32] 0.933 | [33] 0.949 | [34] 0.906 | [35] 0.941 | [36] 0.961 | [37] 0.828 | [38] 0.99 | [39] 0.967 | [40] 0.99 | [41] 0.993 | [42] 0.904 | [43] 0.999 | [44] 0.997 | [45] 0.999 | [46] 0.999 | [47] 0.958 | [50] 0.981 | [51] 0.983 | [54] 0.986 | [55] 0.91 | [56] 0.974 | [58] 0.987 | [59] 0.908 | [60] 0.98 | [61] 0.959 | [63] 0.986 | [64] 0.711 | [65] 0.985 | [66] 0.931 | [67] 1.03 | [68] 0.933 | [69] 0.966 | [70] 0.959 | [71] 0.949 | [73] 0.998 | [74] 0.951 | [75] 0.937 | [76] 0.778 | [78] 0.98 | [79] 0.988 | [80] 0.927 | [81] 0.963 | [83] 0.981 | [84] 0.931 | [85] 1 | [86] 0.976 | [87] 0.983 | [88] 0.916 | [89] 0.968 | [90] 0.928 | [91] 0.97
active: [10] 0.795 | [13] 0.626 | [14] 0.884 | [16] 0.868 | [22] 0.894 | [28] 0.837 | [48] 0.685 | [49] 0.64 | [52] 0.568 | [53] 0.838 | [57] 0.532 | [62] 0.844 | [72] 0.591 | [77] 0.896 | [82] 0.559

CCCn1c(C)c(C(=O)c2ccc3ccccc3c2)c2ccccc21
inactive: S. cerevisiae deletion strains, locus YAL040C, strain CLN3, active compounds read low 0.99 | S. cerevisiae deletion strains, locus YCL061C, strain MRC1 (second series), active compounds read low 0.99 | [12] 1.01 | S. cerevisiae deletion strains, locus YDR363W, strain ESC2, active compounds read low 0.96 | S. cerevisiae deletion strains, locus YER002W, strain NOP16, active compounds read low 0.999 | [64] 1.01 | S. cerevisiae deletion strains, locus YNL175C, strain NOP13, active compounds read low 0.974 | S. cerevisiae deletion strains, locus YNL197C, strain WHI3, active compounds read low 0.977 | S. cerevisiae deletion strains, locus YNL224C, strain SQS1, active compounds read low 1 | [73] 0.991 | S. cerevisiae deletion strains, locus YOR083W, strain WHI5 (second series), active compounds read low 0.995

c1ccc2c(c1)cc1ccc3cccc4ccc2c1c34
inactive: [1] 1.03 | [2] 1.05 | [3] 1.02 | [4] 0.995 | [5] 1.03 | [6] 1.06 | [7] 1.03 | [8] 1.02 | [9] 0.995 | [10] 0.994 | [11] 0.995 | [12] 1.02 | [13] 1.03 | [14] 0.996 | [15] 0.988 | [16] 1.02 | [17] 1.02 | [18] 0.981 | [19] 1.01 | [20] 1.03 | [21] 0.988 | [22] 0.993 | [23] 1.02 | [24] 1.03 | [25] 1.01 | [26] 1.05 | [27] 1 | [28] 1.01 and 0.927 | [29] 0.982 | S. cerevisiae deletion strains, locus YHR079C, strain IRE1, active compounds read low 0.988 | [30] 0.993 | [31] 1.02 | [32] 0.998 | [33] 1.02 | [34] 1.02 | [35] 1.01 | [36] 0.991 | [37] 1.05 and 0.943 | [38] 1.01 | [39] 0.989 | [40] 1.03 | [41] 1.06 | S. cerevisiae deletion strains, locus YJR066W, strain TOR1, active compounds read low 0.903 | [42] 1.02 | [43] 0.994 | [44] 1 | [45] 1.01 | [46] 1.01 | [47] 1.01 | [48] 0.994 | [49] 1.02 | [50] 1.02 | [51] 0.99 | S. cerevisiae deletion strains, locus YLR113W, strain HOG1, active compounds read low 0.961 | [52] 1.04 | [53] 1.01 | [54] 1.01 | [55] 1.01 | [56] 0.994 | [57] 1.03 | [58] 1.02 | [59] 0.996 | [60] 0.996 | [61] 1.01 | [62] 1.01 | [63] 1.03 | [64] 1.02 | [65] 1.04 | [66] 1.04 | [67] 1.02 | S. cerevisiae deletion strains, locus YNL183C, strain NPR1, active compounds read low 0.884 | [68] 1.03 | [69] 0.998 | [70] 1 | [71] 1.01 | [72] 0.993 | [73] 1.02 | [74] 0.982 | [75] 1.04 | [76] 0.939 | [77] 0.992 | [78] 1.01 | [79] 1.04 | [80] 0.99 | [81] 0.989 | [82] 1.01 | S. cerevisiae deletion strains, locus YOR231W, strain MKK1, active compounds read low 0.979 | [83] 0.992 | [84] 1.08 | [85] 1.03 | S. cerevisiae deletion strains, locus YPL256C, strain CLN2, active compounds read low 0.996 | [86] 0.983 | [87] 1 | [88] 0.995 | [89] 1 | [90] 1.01 | [91] 1.01
